Screening results deposited in PubChem by National Center for Advancing Translational Sciences (NCATS).
Only some compounds are listed: those with a hit (about 4% of all), similar ones and a draw of the others.
D1 antag: Antagonist of Human D 1 Dopamine Receptor: qHTS; D(1A) dopamine receptor (Homo sapiens), P21728; HEK293 TREx D1 cells, calcium flux, dopamine EC80; stronger effect = lower value; activity change, negative = inhibition, % at 10 µM; actives 3.2% (n = 360,000); in the data active = activity change below about -30%; also: % is scaled to controls: 0 for no effect and ±100 for the full control effect
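Antagonism measured as reduced calcium response to an EC80 dopamine addition following 180 s compound pre-read; cells were inducible HEK293 Trex D1 plated overnight at 30 C, read kinetically at 1 cycle/sec.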
TRHR ag: qHTS for Small Molecule Agonists and Allosteric Enhancers of Human TRH Receptor: Primary Screen for Agonists; activation, % at 2 µM; AID 493084, 2011; TRHR cells, calcium flux fluo-8, FDSS agonist mode; Thyrotropin-releasing hormone receptor (Homo sapiens), P34981; actives 0.18% (n = 360,000); also: 0% is about no effect
Target sequence (P34981 whole entry, looked up): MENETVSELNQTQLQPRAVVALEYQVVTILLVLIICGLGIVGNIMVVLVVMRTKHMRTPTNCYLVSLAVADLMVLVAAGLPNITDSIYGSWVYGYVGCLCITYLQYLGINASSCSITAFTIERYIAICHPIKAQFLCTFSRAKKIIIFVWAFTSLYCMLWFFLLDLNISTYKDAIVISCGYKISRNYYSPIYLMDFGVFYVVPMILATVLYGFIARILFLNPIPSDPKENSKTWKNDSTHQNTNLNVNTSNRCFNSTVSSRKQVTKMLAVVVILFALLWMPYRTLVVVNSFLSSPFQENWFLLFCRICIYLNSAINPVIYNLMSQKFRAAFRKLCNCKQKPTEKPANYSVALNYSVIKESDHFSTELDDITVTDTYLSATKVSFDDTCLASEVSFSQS
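Fluo-8-loaded TRHR cells; 10 s baseline, compound added, kinetic Ca2+ fluorescence read 1/s, agonist mode.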
TRHR enhancer: qHTS for Small Molecule Agonists and Allosteric Enhancers of Human TRH Receptor: Primary Screen for Enhancers. AID 493056, 2011. Thyrotropin-releasing hormone receptor (Homo sapiens), P34981. actives 0.66% (n = 360,000). TRHR cells, fluo-8 calcium fluorescence, EC20 TRH enhancement. enhancement, % at 2 µM; in the data active = enhancement above about 30%; also: 0% is about no effect
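TRHR-expressing cells loaded with fluo-8 calcium dye were read kinetically (ex 480/em 530) during compound addition, then stimulated with an EC20 of TRH (10 nM final). Enhancement of the Gq-mediated intracellular calcium response was scored.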
D1 ag: Allosteric Agonists of the Human D1 Dopamine Receptor: qHTS; HEK293 T-REx D1 cells, calcium flux, agonist mode; actives 1% (n = 360,000); D(1A) dopamine receptor (Homo sapiens), P21728; activation, % at 2 µM; AID 504660, 2011; also: 0% is about no effect
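Agonism was scored from calcium flux recorded over 180 s (1 read/s) after pintool compound addition, following a 10-cycle baseline. Cells were inducible force-coupled HEK293 TREx D1, plated overnight at 30 C and loaded with no-wash calcium dye.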
D1 PAM: Potentiators of Human D1 Dopamine Receptor: qHTS. HEK293 TREx D1 cells, calcium flux, dopamine EC20 potentiation. potentiation, % at 10 µM. actives 0.036% (n = 360,000). D(1A) dopamine receptor (Homo sapiens), P21728; in the data active = potentiation above about 30%; also: 0% is about no effect
GRP78 ERSR act: qHTS for Inducers of the Endoplasmic Reticulum Stress Response (ERSR) in Human Glioma: qHTS. Potency, µM, for inactives: at the highest dose activation, most hits filed as activators. actives 0.02% (n = 420,000). AID 602332, 2012. U87-MG GRP78 promoter luciferase reporter, 16 h; active = well fitted activation curve with a large enough effect; also: potency is read from the fitted curve at half-maximal effect; series mostly up to about 76 µM; % of control where 0% means no effect; nearly all actives have a fitted effect of over 35% in size
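ERSR induction read as luciferase luminescence (Bright-Glo, 10 min at room temperature) in stably transfected human U87-MG glioma cells exposed to compounds for 16 h, using GRP78 as sensor.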
* hit, by the source's call; . = not tested or not shown. Rule as the data show it, unless noted: active = activation above about 30%; inactive = the rest.

SMILES	D1 antag	TRHR ag	TRHR enhancer	D1 ag	D1 PAM	GRP78 ERSR act
CCOC(=O)CNC(=O)C1CCCCC1	.	.	.	.	.	-1.1%
O=C(NCCc1nnc2n1CCN(Cc1ccc(F)c(F)c1)CC2)c1ccoc1	.	.	.	.	.	-4.3%
Cc1c(C(=O)Nc2ccc(S(=O)(=O)N(C)C3CCN(C)CC3)cc2)oc2c(Cl)cccc12	-59.7*	0.2	-2.8	58.8*	-1.9	-12.3%
COc1ccc(NC(=O)COC(=O)Cc2ccsc2)c(OC)c1	.	.	.	.	.	1.4%
CN(c1ccc(F)cc1)S(=O)(=O)c1ccc(Cl)c(C(=O)Nc2ccncc2)c1	-48.3*	0.4	-2.7	8.5	-3.2	-0.8%
O=C(CNC(=O)c1ccccc1)N[C@@H](C(=O)Nc1cc(C(F)(F)F)ccc1Cl)c1ccccc1	-19.7	-0.3	2.5	2.6	7.8	.
O=C(CN1CCN(c2ccc([N+](=O)[O-])cc2)CC1)Nc1nccs1	-31.6*	-0.3	-1.3	8.4	7.3	-1.0%
COC(=O)c1c(C)oc(C)c1S(=O)(=O)N(C)C1CCCCC1	-45.5*	-1.5	-1.3	1.4	-2.1	-0.8%
Brc1ccc2[nH]ncc2c1	-31.9*	0.1	5.8	2.4	-6.1	-2.1%
Cc1cc(C)nc(SCC(=O)Nc2cccc(S(=O)(=O)N(C)C)c2)n1	-30.5*	-0.5	21.8	7.2	-13.6	-1.7%
O=C(NC1CC2CCC(C1)N2Cc1ccccc1)c1cccc(F)c1 (configuration not stated)	-50.3*	0.1	3.6	3.5	-7.8	-3.1%
CCOC(=O)CCCCC(=O)c1[nH]c(=O)[nH]c1CSc1nnc2c3cc(Br)ccc3n(C)c2n1	-33.3*	-0.5	1.1	2.9	-1.4	.
Cc1cc(C)cc(NC(=O)CN2CCN(c3ccccc3)CC2)c1	-31.7*	-0.7	8.0	-0.4	-3.7	-1.8%
O=C(NCn1ccc(=O)[nH]c1=S)c1ccccc1	-45.6*	-0.2	4.5	0.1	3.5	1.0%
COc1ccc(NS(=O)(=O)/C=C/c2ccccc2)cc1	-10.9	-0.2	5.7	3.8	3.6	-3.0%
N#Cc1ccccc1NC(=S)NC(=O)C1CCC1	-3.4	-0.4	-0.5	1.8	-0.3	-6.5%
O=C(O)c1ccccc1NS(=O)(=O)c1ccc2c(c1)OCCO2	0.2	0.3	-1.3	0.5	-1.8	-3.1%
O=C(CN1CCc2ccccc2C1)N1CCN(S(=O)(=O)c2ccccc2)CC1	-35.5*	-0.7	-3.2	2.7	-5.9	1.0%
CC(Oc1ccc(F)cc1F)C(=O)NNC(=S)NCC1CCCO1 (configuration not stated)	12.9	-0.1	-4.0	0.9	-1.8	-2.6%
Cc1cc2cc(CN(Cc3cccs3)C(=S)NCC3CCCO3)c(=O)[nH]c2cc1C (configuration not stated)	14.2	0.3	2.6	8.9	-0.1	-1.6%
Cn1c(=O)oc2cc(S(=O)(=O)NCc3ccccc3)ccc21	11.1	-0.1	-11.4	5.9	9.2	-3.3%
CCc1ccc(Sc2cc(C(=O)NCc3cccc(OC)c3)c3ccccc3n2)cc1	-31.9*	3.3	-1.2	13.5	-2.5	-2.5%
O=C(NCCCl)c1ccc(OCc2ccccc2)cc1Cl	-9.7	0.9	-1.1	57.5*	-5.3	3.3%
O=C(c1ccc2c(c1)OCO2)c1cn(Cc2ccc(F)cc2)c2ccccc2c1=O	-0.3	0.0	-8.5	-0.9	-1.6	-2.3%
S=C(NCc1ccccc1)NC1CCCCC1	-3.3	0.5	-2.0	0.6	-4.2	-0.4%
SMILES	D1 antag	TRHR ag	TRHR enhancer	D1 ag	D1 PAM	GRP78 ERSR act
Nc1ccc2c(c1)Cc1cc([N+](=O)[O-])ccc1-2	-36.3*	43.7*	4.8	122.3*	-5.7	8.4%
CN1C(=O)c2ccc(Oc3ccccc3)cc2C1=O	.	.	.	.	.	-0.8%
CN1CCN(c2ccc(NC(=O)c3ccc([N+](=O)[O-])o3)cc2Cl)CC1	1.0	0.4	1.0	3.4	-12.8	-8.5%
CCS(=O)(=O)Nc1cc(C(=O)N2CCC[C@H]2CO)c2c(c1)nc(-c1ccccc1)n2C	.	.	.	.	.	-1.8%
Oc1ccc(-c2nnc(Nc3cccc(O)c3)c3ccccc23)cc1	4.3	-0.4	-0.8	2.0	10.4	-5.6%
Cc1cccc(NC(=O)Nc2ccc3c(c2)CCC3)c1	-30.5*	0.8	1.1	11.7	-4.7	6.4%
C/C(CCN1CCCc2nc(C)c(C)cc21)=N\OC[C@@H](C)[C@H](OCc1ccccc1)C(C)C	.	.	.	.	.	-6.5%
O=S(=O)(NCc1ccccc1)c1ccc(S(=O)(=O)N(Cc2ccccn2)Cc2ccco2)cc1	-34.3*	-0.6	-1.8	26.5	-10.7	-1.0%
CCN(c1ccccc1)c1nc(N)nc(C#N)n1	.	.	.	.	.	-2.0%
CCc1nc(SCC(=O)Nc2ccnc3ccccc23)n[nH]1	-45.6*	0.1	-1.8	12.4	-2.9	-5.0%
COc1cc(NC(=O)Cc2cccs2)c(C(=O)O)cc1OC	-32.1*	0.3	-4.5	2.2	-3.3	-3.2%
CCC(=O)Oc1ccc2c(c1)O/C(=C\c1ccco1)C2=O	9.5	20.7	-2.7	43.0*	-2.3	4.6%
COC(=O)c1ccc(OC)c(Cn2c(=O)n(-c3cccc(Cl)c3)c(=O)c3c4c(sc32)CN(C(C)=O)CC4)c1	-39.8*	-0.4	1.9	12.4	-0.3	-0.5%
COc1cccc(OCc2nnc(-c3cccs3)o2)c1	-32.0*	-0.4	10.9	1.7	1.8	.
S=C(NC1CCCCC1)N1CCN(c2ncccn2)CC1	6.0	-0.4	14.1	2.4	-5.3	-3.3%
Cc1ccc(NC(=O)C(Cc2ccccc2)NS(=O)(=O)c2cccs2)cc1Cl (configuration not stated)	-41.5*	1.8	5.9	6.0	0.5	-2.8%
Cc1cc(C)n2nc(C(=O)OCC(=O)Nc3ccc(Cl)cc3)nc2n1	.	.	.	.	.	-2.5%
